# Source: PubChem
# HIF-2a block – HIF-2a reporter inhibitors, primary screen, luminescence, 786-0 RCC cells; 786-0 RCC cells HIF-2a reporter, luciferase luminescence, overnight; inhibition, % at 18.8 µM; 0.72% of 360,000 active; AID 624352, 2012;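 active means inhibition of the luminescence signal of 40% or more relative to plate controls, in a single-dose primary screen at 18.75 µM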
# ABHD5 PLIN5 PPI – ABHD5-PLIN5 interaction inhibitors, primary screen, cell lysate, split luciferase complementation, luminescence. Perilipin-5 (Homo sapiens) + 1-acylglycerol-3-phosphate O-acyltransferase ABHD5 (Homo …. Split G. princeps luciferase complementation, 4 h. inhibition, % at 4 µM. 0.78% of 360,000 active. AID 602281, 2012;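 active means inhibition above the mean inhibition across every tested compound plus 3 SD, cut at about 22% in these data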;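 further: 0% = DMSO only wells and the 100% control is not disclosed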
# KKLEB cytotox – cytotoxicity in KKLEB CF airway cells, primary screen, cytotoxicity control for CF NF-kB inhibitor project, cell-based, uHTS, fluorescence assay plates. 0.36% of 360,000 active. KKLEB CF airway cells viability, ATPlite luminescence, overnight; stronger effect = lower value; cells stimulated with P. aeruginosa culture filtrate. activity change (cytotoxicity), % at 5 µM;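 active means corrected activity change at or below -50% at 5 µM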
# CF NFkB inh – inhibitors of PAF-induced NF-kB signaling, primary screen, cell-based, GFP fluorescence, uHTS. KKLEB NF-kB-GFP reporter, GFP fluorescence overnight. inhibition, % at 5 µM. 0.86% of 360,000 active. AID 588850, 2011;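 active means at least 50% inhibition at 5 µM, scaled per plate between neutral and stimulator controls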;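 further: PAF is a Pseudomonas aeruginosa culture filtrate used as stimulus; plate controls were PAF-stimulated DMSO wells for no effect and unstimulated DMSO wells for full effect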
# Peg3 promoter – Peg3 promoter-driven luciferase inhibitors, primary screen, cell-based, HeLa, luciferase luminescence; HeLa PEG-Prom luciferase reporter, overnight; inhibition, % at 20 µM; 1.7% of 360,000 active; AID 588405, 2011;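 active means inhibition of at least 50% at 20 µM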
# MITF TRPM1 inh – inhibitors of MITF-dependent TRPM1 promoter reporter, primary screen, cell-based, SK-MEL-5, single point, luciferase. SK-MEL-5 TRPM1 promoter luciferase, 24 h. inhibition, % at 12.5 µM. 0.83% of 330,000 active;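 active means mean inhibition across replicates of 60% or more, whatever share of single replicates reaches that level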
# ABHD5-PLIN5 conf – ABHD5-PLIN5 interaction inhibitors, confirmation, biochemical, luminescence. AID 651612, 2012. shares compounds with ABHD5 PLIN5 PPI. inhibition, % at 4 µM. 67% of 2,200 active; in the data active means inhibition above about 23%;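 further: 0% = DMSO vehicle wells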
# HNF4 split-luc – HNF4 dimerization inhibitors, counter-screen for ABHD5-PLIN5 interaction inhibitor project, biochemical, split-luciferase complementation, luminescence | 77% of 2,200 active | inhibition, % at 4 µM | AID 651674, 2012 | shares compounds with ABHD5 PLIN5 PPI;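 active means mean inhibition across replicate wells exceeding the computed hit threshold, cut at about 13% in these data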;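 further: light from luciferase halves that rejoin when HNF4 fusion proteins dimerize; 0% = DMSO only wells and the 100% control is not given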
# Mdm2 MdmX conf – retested Mdm2-MdmX interaction blockers, confirmation, cell-based, luminescence, single concentration, set 2. 99% of 740 active. AID 504601, 2011. SaOS-2 split-luciferase Mdm2/MdmX complementation. inhibition, % at 8 µM. shares compounds with HIF-2a block;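 active means mean inhibition of the luminescence signal across two replicates at or above 26 percent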
# HIF-2a conf – HIF-2a reporter inhibitor retest, confirmation, luminescence, 786-0 RCC cells. HIF-2a luciferase reporter luminescence, overnight. 56% of 1,800 active. shares compounds with HIF-2a block. inhibition, % at 18.8 µM;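 active means mean inhibition across four replicates of at least 40 percent at the single tested concentration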
# HIF-1a counter – HIF-1a luciferase reporter signal reduction – MiaPaCa-2 cells, single concentration, counter-screen for HIF-2a inhibitor project, confirmation; shares compounds with HIF-2a block; inhibition, % at 18.8 µM; MiaPaCa-2 HIF-1a luciferase reporter, desferoxamine, overnight; 72% of 1,800 active;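 active means mean inhibition of the reporter signal across four replicates at the single tested dose of 50% or more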
# Numbers without * were called inactive; nt = no result given. Shown are actives, neighbours in structure and some others; about 3.1% of the full set was active somewhere.
SMILES,HIF-2a block,ABHD5 PLIN5 PPI,KKLEB cytotox,CF NFkB inh,Peg3 promoter,MITF TRPM1 inh,ABHD5-PLIN5 conf,HNF4 split-luc,HIF-2a conf,HIF-1a counter,others
C#CCN(C[C@@H]1[C@@H](OC(=O)NCCCCCC)[C@@H](OC(=O)NCCCCCC)Cn2c(=O)ccc(=O)n21)S(=O)(=O)c1ccc(C)cc1,95*,34*,-89*,87*,98*,nt,56*,-4,91*,107*,
Cn1nnnc1Sc1ncnc2scc(-c3cc4ccccc4o3)c12,97*,29*,-86*,83*,100*,100*,71*,77*,96*,107*,Mdm2 MdmX conf=103*
O=C(Cn1c(NCCO)nc2ccccc21)N1CCN(Cc2ccccc2)CC1,21,4,1,4,4,2,nt,nt,nt,nt,
CC(C)c1nc2sc3c(NCc4ccccc4)ncnc3c2c2c1COC(C)(C)C2,2,-3,-29,36,10,7,nt,nt,nt,nt,
CC#CC[N+](C)(C)CCCCCCCCCCCC,52*,27*,-45,33,59*,65*,13,0,39,72*,
C=C1C(=O)[C@@]23[C@H](O)C[C@@H]4C(C)(C)CC[C@H](O)[C@@]4(C)[C@@H]2CC[C@@H]1[C@H]3O,91*,53*,-32,95*,102*,93*,85*,78*,94*,107*,
CN(CCO)c1cc(Sc2nc3ccccc3s2)c2nonc2c1[N+](=O)[O-],86*,49*,-4,18,104*,91*,80*,114*,89*,73*,
CCOC(=O)/C(=C\c1ccc(Cl)cc1)c1nc2sc(C)c(C)c2c(=O)[nH]1,94*,46*,-57*,80*,108*,78*,99*,77*,98*,107*,
Cc1ccccc1-c1nc(CN2CCC(C(=O)NC3CCCCC3)CC2)c(C)o1,5,-5,6,-6,-18,5,nt,nt,nt,nt,
C=CCN1C(=O)N/C(=C/c2ccc(C)o2)C1=O,40*,31*,1,-9,-15,13,14,88*,-33,-13,
Cc1ccc(Sc2cc(NCCCO)c([N+](=O)[O-])c3nonc23)cc1,-20,3,-8,-2,21,13,nt,nt,nt,nt,
CC(C)c1nnc(NC(=O)c2nc(S(=O)(=O)Cc3ccc(F)cc3)ncc2Cl)s1,64*,44*,-101*,89*,106*,75*,92*,57*,66*,107*,Mdm2 MdmX conf=103*
COc1ccc(-c2nn(Cc3ccccc3)cc2C(=O)N2CCN(c3ncccn3)CC2)cc1,-1,1,-23,-30,17,5,nt,nt,nt,nt,
COc1ccc(CCNS(=O)(=O)c2ccc(Br)s2)cc1,9,0,20,-2,8,11,nt,nt,nt,nt,
NS(=O)(=O)c1ccc(CCNC(=O)CNC(=O)c2ccc(Oc3ccccc3)cc2)cc1,11,6,-4,12,8,8,nt,nt,nt,nt,
Cc1c(Cl)ccc(S(=O)(=O)Nc2cccnc2)c1Cl,8,-6,12,13,14,3,nt,nt,nt,nt,
CCC1CCCCN1S(=O)(=O)c1ccc(NC(=O)c2nc(S(C)(=O)=O)ncc2Cl)cc1 (stereo not given),75*,91*,-74*,87*,107*,104*,100*,107*,100*,101*,
Cc1ccc(C)c(Cn2c3ccccc3c3cnn(CC(=O)NCc4ccccn4)c(=O)c32)c1,4,8,15,-42,-11,2,nt,nt,nt,nt,
COc1ccccc1Nc1nc(N)nc(CCl)n1,5,5,-8,13,26,9,nt,nt,nt,nt,
O=C(/C=C/c1ccccc1Cl)NNC(=O)c1ccncc1,-13,10,6,-2,9,-7,nt,nt,nt,nt,
Cc1cccc(CS(=O)(=O)c2ncc(Cl)c(C(=O)Nc3nnc(C(C)C)s3)n2)c1,82*,52*,-87*,92*,106*,76*,90*,59*,nt,nt,Mdm2 MdmX conf=103*
CNC(=O)NC(=O)C(C)OC(=O)CCCSc1nc2ccccc2s1 (stereo not given),71*,-7,-5,-1,14,41,nt,nt,84*,63*,
COc1ccc([C@H]2C[C@H](n3cc(COC(=O)c4ccccc4)nn3)[C@@H](O)CN2CC2CCCCC2)cc1,12,1,-19,4,-19,nt,nt,nt,nt,nt,
Cn1c(=O)[nH]c(=O)c2c1nc([N+](=O)[O-])n2Cc1ccccc1,97*,24*,-85*,109*,117*,93*,62*,59*,nt,nt,Mdm2 MdmX conf=103*
CCOC(=O)c1cc([N+](=O)[O-])cc([N+](=O)[O-])c1Sc1ncnc2nc[nH]c12,83*,38*,-28,18,98*,107*,62*,102*,61*,107*,
SMILES,HIF-2a block,ABHD5 PLIN5 PPI,KKLEB cytotox,CF NFkB inh,Peg3 promoter,MITF TRPM1 inh,ABHD5-PLIN5 conf,HNF4 split-luc,HIF-2a conf,HIF-1a counter,others
COc1ccc(CCN2CCC(CN3C(=S)NC[C@@H]3CC(C)C)CC2)cc1OC,1,6,11,-19,-9,3,nt,nt,nt,nt,
Cc1ncoc1C(=O)N1CCCC(C(=O)c2ccc(C(F)(F)F)cc2)C1 (stereo not given),-151,1,4,2,-94,-30,nt,nt,nt,nt,
O=C(C(=Cc1ccc(F)cc1)C(=O)c1ccccc1)c1ccccc1,85*,94*,-7,37,100*,nt,97*,87*,43*,102*,
CSc1nnc(NC(=O)c2nc(S(=O)(=O)Cc3ccccc3F)ncc2Cl)s1,68*,25*,-79*,95*,106*,75*,86*,55*,24,106*,Mdm2 MdmX conf=102*
CCCNc1c(NS(=O)(=O)c2c(F)c(F)c(F)c(F)c2F)c(=O)oc2ccccc12,6,1,10,2,-11,8,nt,nt,nt,nt,
C=CSc1sc(Cl)c(N2CCOCC2)c1[N+](=O)[O-],3,1,12,8,21,-23,nt,nt,nt,nt,
COc1ccc(NC(=O)CSc2ccc([N+](=O)[O-])cc2)cc1S(=O)(=O)N1CCOCC1,-11,-5,4,-14,-19,7,nt,nt,nt,nt,
CNc1ccc(Br)cc(C(=O)/C=C/c2cc(OC)ccc2OC)c1=O,43*,26*,-12,10,26,52,63*,58*,95*,88*,
